# Experimental data taken from PubChem BioAssay AID1981 (Southern Research Specialized Biocontainment Screening …, 2009).
# The whole screen tested about 2,200 compounds, of which about 480 (22%) were called active. The rule behind the calls is not given here. These entries were drawn from the full list. Measured potencies and affinities stand elsewhere.
# Assay: S. Typhimurium GFP fluorescence dose response in modified counterscreen for PhoP regulon inhibitor project (AID 1981);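 note: 0% = induced DMSO wells and 100% = uninduced wells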
# Details: 4 h; series mostly up to 150 µM; inhibition: at the top concentration
row,Structure (SMILES),inhibition
1,CC(C)(C)NC(=O)CSc1nnc(-c2ccncc2)o1,2.59% (inactive)
2,COc1ccccc1/C=C1\CCCC2=C1Nc1nnnn1C2c1ccccc1OC (centres undefined),13% (inactive)
3,COC(=O)c1sccc1NC(=O)CSc1ccccc1NS(=O)(=O)c1ccc(Cl)cc1,-3.4% (inactive)
4,O=[N+]([O-])c1ccc(NCCCNS(=O)(=O)c2ccccc2)c(Cl)c1,-2.82% (inactive)
5,CCC(C)C(NC(=O)OCc1ccccc1)C(=O)OCN1C(=O)c2ccccc2C1=O (centres undefined),5.7% (inactive)
6,c1ccc(-c2ncnc3nc4n(c23)CCC4)cc1,-1.03% (inactive)
7,CCn1nnc(-c2ccccc2NC(=O)c2ccc(-n3cnnn3)cc2)n1,-0.33% (inactive)
8,Cc1cc(-c2csc(N)n2)c(C)n1C,-7.84% (inactive)
9,COc1cc(NC(=O)Nc2cccc(Cl)c2)c(OC)cc1NC(=O)CN1CCCCC1,4.21% (inactive)
10,CN(C)CCNc1nc(-c2ccccc2)nnc1C(F)(F)F,-13.8% (inactive)
11,Cc1cc(NCCN2CCOCC2)n2ncc(-c3ccccc3)c2n1,2.32% (inactive)
12,COc1cc(C2SCC(=O)N2c2nnc(C34CC5CC(CC(C5)C3)C4)s2)cc(OC)c1OC (centres undefined),-15.5% (inactive)
13,N#CCC1c2ccccc2CCN1C(=O)Nc1ccc(Cl)cc1 (centres undefined),5.37% (inactive)
14,CC1(C)CC(=O)C=C(Nc2ccc(Br)cn2)C1,-15.5% (inactive)
15,COCCNC(=O)CSCc1c(F)cccc1Cl,-7.74% (inactive)
16,Cc1ccc(C(=O)Oc2cccc(NC(=O)c3cccs3)c2)cc1S(=O)(=O)N1CCOCC1,-13% (inactive)
17,NC(=O)c1ccccc1N=Cc1ccccn1,-4.7% (inactive)
18,Cc1cc(C)cc(NC(=O)CSc2nc3c(c(=O)[nH]2)CN(Cc2ccc(F)cc2)CC3)c1,-13.9% (inactive)
19,COC(=O)C1(O)CC(C(C)C)=NN1C(=O)c1ccc(Cl)cc1 (centres undefined),-1.95% (inactive)
20,Cc1cccc(CN(C)C)c1OC(=O)N(C)C,-0.78% (inactive)
21,Cc1ccc(/C=C2\SC(=S)N(Cc3ccccc3)C2=O)o1,2.23% (inactive)
22,COc1ccc(NC2=Nc3cccc4cccc2c34)cc1,4.87% (inactive)
23,Oc1cccc2ccc[n+](CC(O)Cn3c4ccccc4c4ccccc43)c12 (centres undefined),1.86% (inactive)

row,Structure (SMILES),inhibition
1,O=C(CSc1ncnc2ccccc12)Nc1cc(S(=O)(=O)N2CCCCC2)ccc1Cl,-3.66% (inactive)
2,COc1ccc(NS(=O)(=O)c2cc(C)ccc2NC(=O)c2cc(C)oc2C)cc1,-2.27% (inactive)
3,COc1ccc(C)cc1C(=O)CCC(=O)Nc1ccccc1N1CCOCC1,6.84% (inactive)
4,CCCOc1ccc(C(=O)N2CCCC2C(=O)O)cc1 (centres undefined),16.7% (inactive)
5,O=C(CN1CCC(NC(=O)c2cccc(F)c2)CC1)NCc1ccccc1F,-13.7% (inactive)
6,CCCOc1ccc(C(=O)CCC(=O)OCC(=O)N2CC(=O)Nc3ccccc32)cc1,16.2% (inactive)
7,CCn1cc(C(=O)NCc2ccncc2)c(=O)c2cc(F)c(N3CCN(C(=O)c4ccco4)CC3)cc21,-5.18% (inactive)
8,O=C(Nc1nc(-c2ccncc2)cs1)C1c2ccccc2Oc2ccccc21,34.1% (inactive)
9,O=C1c2[nH]nc(-c3ccccc3O)c2C(c2ccc(F)cc2)N1Cc1ccco1 (centres undefined),-28.4% (inactive)
10,CCCCNC(=O)OC1CCS(=O)(=O)C1 (centres undefined),3.96% (inactive)
11,COC(=O)c1ccccc1NC(=O)NCc1ccc2c(c1)OCO2,-10.6% (inactive)
12,O=C(CN1CCCCCC1)Nc1cccc(Br)c1,-1.83% (inactive)
13,C=CCSc1nnc(-c2ccc(Cl)cc2Cl)o1,-8.96% (inactive)
14,CCCCCOc1ccc(NC(=O)C(=O)NCCC2=CCCCC2)cc1,-0.5% (inactive)
15,Cc1ccc(OCC(=O)N2CCN(S(=O)(=O)c3ccccc3)CC2)c([N+](=O)[O-])n1,-21.7% (inactive)
16,Cc1nc(CC(=O)c2ccc(O)cc2O)cs1,-4.6% (inactive)
17,CCc1c(C)c2cc(Cl)c(O)c(CN3CCCCC3)c2oc1=O,6.99% (inactive)
18,Cc1onc(-c2c(F)cccc2Cl)c1C(=O)Nc1cccc(Cn2cccn2)c1,5.52% (inactive)
19,NC(CSC12CC3CC(CC(C3)C1)C2)C(=O)O (centres undefined),-3.86% (inactive)
20,Cn1c(CN2CCCCC2)nc2cc(NS(=O)(=O)c3ccc(Cl)cc3)ccc21,-5.37% (inactive)
21,COc1ccc2c(c1)[nH]c1c(N3CCN(Cc4ccc5c(c4)OCO5)CC3)ncnc12,-3.88% (inactive)
22,O=C(NCCNc1ccc([N+](=O)[O-])cc1C(F)(F)F)c1ccc(F)cc1,16.8% (inactive)
23,COCCNS(=O)(=O)c1cccn1-c1ncc(C(F)(F)F)cc1Cl,8.31% (inactive)

row,Structure (SMILES),inhibition
1,CCCCn1c(SCC(=O)Nc2nnc(CC)s2)nc2c1c(=O)n(C)c(=O)n2C,4.13% (inactive)
2,CCn1nc(C(=O)NCc2ccco2)c(Cl)c1Cl,-22.6% (inactive)
3,CCOC(=O)CSc1n[nH]c(NC(=O)c2cccc(C)c2)n1,-1.32% (inactive)
4,Cc1cccc(C(=O)NC(=S)Nc2ccc(N3CCOCC3)cc2)c1,-7.74% (inactive)
5,Cc1cc(C)c2nc(NNC(=O)c3ccc(S(=O)(=O)N4CCc5ccccc5C4)cc3)sc2c1,16.8% (inactive)
6,O=C(O)CCCCCN1C(=O)c2ccc(C(=O)O)cc2C1=O,-6.65% (inactive)
7,O=C(/C=C/c1ccccc1Cl)c1ccccc(=O)c1O,7.68% (inactive)
8,Cc1ccc(NC(=O)c2ccccc2)s1,17% (inactive)
9,CC1=C(C(=O)Nc2cccnc2)C(c2ccccn2)n2nnnc2N1 (centres undefined),11% (inactive)
10,Cc1cccnc1NC(=O)CCCN1C(=O)c2ccccc2C1=O,-17% (inactive)
11,CC(=O)c1cccc(NC(=O)Nc2cccs2)c1,8.26% (inactive)
12,CC1(C)CC(=O)C=C(Nc2ccccc2NC(=O)c2cnccn2)C1,-16% (inactive)
13,COc1ccc(N2CCN(C(=O)Nc3ccc(S(=O)(=O)N(C)C)cc3)CC2)cc1,-4.18% (inactive)
14,Cc1ccc(S(=O)(=O)N(CC(=O)N=Nc2c(O)[nH]c3ccccc23)c2ccc(C)c(C)c2)cc1,-1.5% (inactive)
15,NC(N)=Nc1nc(C2COc3ccccc3O2)cs1 (centres undefined),6.56% (inactive)
16,O=C(CSCc1nc2ccccc2[nH]1)Nc1ccc2ccccc2c1,9.39% (inactive)
17,COc1cc(CNCc2ccccn2)ccc1OCC(=O)NC(C)(C)C,-6.14% (inactive)
18,O=S(=O)(/N=C(/Nc1cccc2ccccc12)c1ccccc1)c1cccs1,-14.9% (inactive)
19,FC(F)(F)COc1nc(OCC(F)(F)F)nc(N2CCN(c3ccccc3)CC2)n1,-12.4% (inactive)
20,COc1cccc(C2CC(=O)Nc3cc(OC)c(OC)c(OC)c32)c1OC (centres undefined),-9.55% (inactive)
21,COCCn1c(-c2ccccc2F)n[nH]c1=S,-1.15% (inactive)
22,C1=C(CCNc2ncnc3c2[nH]c2ccccc23)CCCC1,-1.64% (inactive)
23,COc1ccc(C(=O)NCCC2=CCCCC2)cc1OC,13.9% (inactive)

row,Structure (SMILES),inhibition
1,O=C(NC1CCCCC1)n1c(=O)oc2ccc(Cl)cc21,19.4% (inactive)
2,COc1ccc(C2C(C(=O)c3cccs3)=C(O)C(=O)N2c2nnc(C)s2)cc1OC (centres undefined),-14.3% (inactive)
3,Nc1ccc2c(c1)C(=O)N(CC1CCCO1)C2=O (centres undefined),-4.44% (inactive)
4,Oc1cccc(Nc2c3ccccc3nc3ccccc23)c1,29.4% (inactive)
5,Cc1cccc(N2CCc3c2nc2ccccc2c3N)c1,3.75% (inactive)
6,c1ccc(CNc2c3c(nc4ccccc24)CCC3)cc1,-11.6% (inactive)
7,Cc1cccc(Nc2c3c(nc4ccccc24)CCC3)c1,7.15% (inactive)
8,CCOc1ccc(Nc2nc(NCCN3CCOCC3)nc(OC)n2)cc1,-4.02% (inactive)
9,CCOC(=O)c1cnc2ccccc2c1Nc1ccc2c(c1)OCCO2,4.99% (inactive)
10,CCc1ccc(Nc2nc(N)nc(CSc3nc4ccccc4s3)n2)cc1,10.7% (inactive)
11,Cc1cccc(Nc2nc(N)nc(CN3CCN(c4ccccc4)CC3)n2)c1,6.77% (inactive)
12,CC1(C)CC(=O)C(C=Nc2ccc(Cl)cn2)=C(O)C1,-4.41% (inactive)
13,Cc1cc(C)n(-c2ccc(C(=O)OCC(=O)Nc3ccc([N+](=O)[O-])cc3)cc2)n1,-5.1% (inactive)
14,O=C(NCCc1ccc(Cl)cc1)/C(=C/c1cccnc1)NC(=O)c1ccccc1,-15.3% (inactive)
15,S=C(NCc1cccnc1)Nc1cccc(Cl)c1,-0.39% (inactive)
16,CCOc1ccc(S(=O)(=O)Nc2ccc(C(=O)N/N=C/c3c(C)nn(-c4ccccc4)c3N3CCCC3)cc2)cc1,-6.55% (inactive)
17,Cc1cccc(NC(=O)Cn2c(/C=C/c3ccccc3)nc3ccccc32)c1,-10.8% (inactive)
18,CC1CCCCN1Cc1cnc(Cl)s1 (centres undefined),2.45% (inactive)
19,Cc1ccc2nc(Cc3ccc(N)cc3)[nH]c2c1,9.83% (inactive)
20,Cc1ccc(-c2csc(N=C(N)N)n2)c(C)c1,30.2% (inactive)
21,Cc1ccc(-c2nc3ccccc3s2)cc1S(=O)(=O)N1CCCC1,-11.2% (inactive)
22,Cn1c(SCC(=O)N2c3ccccc3CCc3ccccc32)nnc1-c1cc2ccccc2cc1O,34.6% (inactive)
23,O=S(=O)(NC1=NCCCCC1)c1cccs1,2.48% (inactive)

row,Structure (SMILES),inhibition
1,Cc1ccc(NC(=O)C2CC(=O)NC(N3CCCCC3)=N2)cc1Cl (centres undefined),0.62% (inactive)
2,Cc1nn(CCOc2ccccc2)c(=O)n1-c1ccc(F)cc1,-5.37% (inactive)
3,CC(CCc1ccccc1)NC(=O)c1ccccc1 (centres undefined),-1.11% (inactive)
4,CC(Cc1ccccc1Sc1ccccc1O)N(C)C (centres undefined),-3.13% (inactive)
5,CC(C)CCn1c(SCC(=O)N2CC(=O)Nc3ccccc32)nc2scc(-c3cccs3)c2c1=O,0.62% (inactive)
6,O=C(O)C1(P(=O)(c2ccccc2)c2ccccc2)CCC1,-20.8% (inactive)
7,N#Cc1c(-c2ccccc2)ccn(Cc2cccc(Cl)c2)c1=O,0.47% (inactive)
8,COc1ccc(-c2nc3ncccc3n2O)cc1,-14.9% (inactive)
9,Nc1ccccc1NC1=CC(=O)CC(c2ccco2)C1 (centres undefined),3.13% (inactive)
10,CCn1cc(C(=O)O)c(=O)c2cnc(N3CCN(C(=S)NC(=O)c4ccc(Cl)cc4)CC3)nc21,-19.7% (inactive)
11,CCn1cc(C(=O)OCC(=O)Nc2ccc(S(=O)(=O)N3CCCC3)cc2)c(=O)c2ccc(C)nc21,-9.11% (inactive)
12,COc1ccccc1N1CCN(C(=O)CSc2nc3ccccc3o2)CC1,5.8% (inactive)
13,O=C(O)Cn1cc(C(=O)c2ccco2)c2ccccc21,-6.5% (inactive)
14,O=S(=O)(c1ccc(S(=O)(=O)N2CCN(C/C=C/c3ccccc3)CC2)cc1)N1CCCC1,-21.5% (inactive)
15,NS(=O)(=O)c1ccc(Nc2nc(-c3ccc(O)cc3)cs2)cc1,-5.72% (inactive)
16,Fc1cccc(NCc2cn3ccccc3n2)c1,0.65% (inactive)
17,CNc1nnc(-c2cccc(N(C)C)c2)s1,-1.85% (inactive)
18,COC(=O)c1c(C)[nH]c(C(C)=O)c1C,-4.71% (inactive)
19,COc1ccc2c(c1)C1C=CCC1C(c1cc3c(cc1Br)OCO3)N2 (centres undefined),26.4% (inactive)
20,COc1ccc(C(=O)N2CCc3cc(OC)c(OC)cc3C2)cc1OC,-2.44% (inactive)
21,COc1ccc(S(=O)(=O)N2CCN(Cc3ccccc3)CC2)cc1,1.55% (inactive)
22,COc1ccc(C(=O)On2c(-c3ccc(Br)cc3)nc3ccccc3c2=O)cc1,6.84% (inactive)
